Each structure is given as a SMILES string. Counter-ions that a name gives are not always drawn. ± gives the standard deviation of the averaged measurements.

Among the data in the supplement of paper PMC4894684 are parasite growth values, retold here.

For the assay, the system named is Toxoplasma gondii RH (in HFF). Nature of the assay: parasite growth relative to the screen mean (all compounds = 100%); higher = less inhibition of parasite growth. The conditions noted are these: 5 µM; 72 h; oxygen 21 %. In outline:
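RH β-Gal–GFP Toxoplasma at MOI 1:5 was used to infect confluent human foreskin fibroblasts in 96-well plates within 2 h of pin-transferring compounds to 5 µM final. After 72 h at 21% O2, parasite number was determined by CPRG β-Gal assay against standard curves on the same plate. Growth is relative to the screen mean and averaged over two screens, with all compounds = 100%.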
`CC1=C(/C=C/C(=C/C=C/C(C)=C/C(=O)O)c2ccc(C)cc2)C(C)(C)CCC1` gave a parasite growth of 94.1 ± 23%. For `CCc1cc(Cl)c(OC)c(C(=O)NC[C@@H]2CCCN2CC)c1O` [Eticlopride hydrochloride] the value was 106 ± 11%; for `Nc1c(S(=O)(=O)O)cc(Nc2cccc3ccccc23)c2c1C(=O)c1ccccc1C2=O`, 172 ± 11%. For `CC1=C(/C=C/C(C)=C/C=C/C(C)=C/C(=O)Nc2ccc(O)cc2)C(C)(C)CCC1` [Fenretinide], the parasite growth was 38 ± 8.6%.

`COc1cccc(OC)c1OCCNCC1COc2ccccc2O1` (stereo not drawn) [WB 4101 hydrochloride]: the parasite growth came to 93.3 ± 33%. For `CCCCCCCCCCCCCCCC(=O)O[C@H](CC(=O)O)C[N+](C)(C)C` (racemic) [(±)-Palmitoylcarnitine chloride] the value was 108 ± 22%. For `COc1cc(NC(=O)c2ccccn2)ccc1Cl` the value was 91.2 ± 30%; for `COc1ccc2c(c1)c(CC(=O)N1CCOCC1)c(C)n2C(=O)c1ccc(Cl)cc1`, 133 ± 23%. The same measure for `Cc1ccc(=O)n(-c2ccccc2)c1` [Pirfenidone]: 128 ± 11%. As to `COC1CCC(C(=O)c2ccc3nc4c(cc3c2)CCCO4)CC1` (stereo not drawn), the parasite growth turned out to be 136 ± 27%.

Molecule `Clc1cccc2c1CN(C1=NCCN1)C2` yielded a parasite growth of 92.2 ± 25%.

`c1cc2c3c(c1)c1c(n3CCNC2)CCCC1` [WAY 629 hydrochloride] had a parasite growth of 130 ± 4%. The same measure for `CN(C)C(=O)C(CCN1CCC(O)(c2ccc(Cl)cc2)CC1)(c1ccccc1)c1ccccc1` [Loperamide hydrochloride]: 20.6 ± 19%. For `N[C@H](C(=O)O)c1cc(O)cc(O)c1` the value was 119 ± 4.9%; for `O=C(O)c1ccc2cc(-c3ccc(O)c(C45CC6CC(CC(C6)C4)C5)c3)ccc2c1`, 181 ± 36%; for `C[C@]12CC[C@@H]3c4ccc(O)cc4C[C@@H](CCCCCCCCC[S+]([O-])CCCC(F)(F)C(F)(F)F)[C@H]3[C@@H]1CC[C@@H]2O` (stereo partly drawn), 43.7 ± 11%. For `COc1ccc(Nc2nccc(NCCO)n2)cc1` [Cardiogenol C hydrochloride] the value was 122 ± 4.2%; for `O=C(NCC1CCCCN1)c1cc(OCC(F)(F)F)ccc1OCC(F)(F)F` (stereo not drawn) [Flecainide acetate], 130 ± 7.9%; for `CCCCCCNC(=O)Nc1ccc(S(=O)(=O)Nc2ccc(CCNC[C@H](O)COc3ccc(O)cc3)cc2)cc1`, 170 ± 26%. Turning to `OCc1cc(C(O)CNCCCCCCOCCCCc2ccccc2)ccc1O` (stereo not drawn) [Salmeterol], the parasite growth was 14.4 ± 11%. For `O=C(O)CN1C(=O)c2cccc3cccc(c23)C1=O` [Alrestatin] the value was 100 ± 26%; for `O=c1cc(N2CCOCC2)oc2c1ccc1ccccc12`, 89.2 ± 2.4%. For `CCCCCCCCCCCCCCCC(=O)NCCO` [Palmitoylethanolamide] the value was 64.8 ± 16%. The same measure for `COCCOC(=O)C1=C(C)NC(C)=C(C(=O)OC/C=C/c2ccccc2)C1c1cccc([N+](=O)[O-])c1` (stereo not drawn) [Cilnidipine]: 27.9 ± 21%; for `CC1C(=O)OC2C(O)C34C5CC(C(C)(C)C)C36C(OC(=O)C6O)OC4(C(=O)O5)C12O` (stereo not drawn) [Ginkgolide B]: 82.1 ± 27%; for `N#Cc1cc2nc(O)c(O)nc2cc1[N+](=O)[O-]` [CNQX disodium salt]: 133 ± 37%. The molecule `CCOC(=O)C1=C(C)NC(C)=C(C(=O)OC)C1c1cccc([N+](=O)[O-])c1` (stereo not drawn) [Nitrendipine] displayed a parasite growth of 118 ± 5.5%. For `O=S(=O)(c1cccc2cnccc12)N1CCCNCC1` [Fasudil hydrochloride] the value was 90.6 ± 21%. For `O=c1cc(N2CCNCC2)oc2c(-c3ccccc3)cccc12` the value was 150 ± 30%; for `CC[N+](CC)(CC)CC(=O)Nc1c(C)cccc1C` [QX 314 chloride], 133 ± 29%; for `CC[C@H](C)C(=O)O[C@H]1C[C@H](O)C=C2C=C[C@H](C)[C@H](CC[C@@H](O)C[C@@H](O)CC(=O)O)[C@H]21` [Pravastatin sodium salt], 127 ± 9.5%.

In turn, `COc1cc(Br)c(S(=O)(=O)Nc2ccc(Cl)c(O[C@@H]3CCN(C)C3)c2)cc1OC` showed a parasite growth of 57.1 ± 16%. Take `Cc1cccc(C#Cc2ccccc2)n1` [MPEP hydrochloride]: the parasite growth worked out at 101 ± 37%. The same measure for `NC(=O)Nc1sc(-c2ccc(F)cc2)cc1C(N)=O`: 77.1 ± 11%; for `Cn1cccc1/C=C1\C(=O)NC(=O)c2ccccc21`: 121 ± 6.4%. The same measure for `CCN(c1ccccc1)c1cc(=NC)n(C)c(C)n1`: 59 ± 11%; for `CCCn1c(=O)c2[nH]c(C3CCCC3)nc2n(CCC)c1=O`: 103 ± 7%. The same measure for `Nc1nc(NCCc2ccc(O)cc2)nc2nc(-c3ccco3)nn12`: 11.2 ± 10%.
